Several values for one entry are separate records, joined by “and”; a condition that tells them apart may be missing. Equal entries are not always repeated. Results filed as inconclusive are left out. A number with no mark means an inactive call. Activity calls are given as the source filed them. Calls follow the shape of the dose curve; as a rule, active = well fitted cell-killing curve with a large enough effect in the repeat runs; inconclusive = weak or mixed curves, or effect the other way; inactive = no such curve, though single readings can be large or run the other way.
experiment: qHTS assay to identify small molecule antagonists of the retinoid-related orphan receptor gamma (ROR-gamma) signaling pathway - cell viability counter screen (AID 1159520); details: Tet-on RORgamma CHO cells viability, ATP luminescence, 16 h; series mostly up to 92.4 µM; activity, negative = cytotoxicity: at the top concentration; also: nearly all actives have a fitted effect of over 50% in size
Description: U.S. Tox21 Program National Center for Advancing Translational Sciences [NCATS] NIH Chemical Genomics Center [NCGC] U.S. Environmental Protection Agency [EPA] National Institutes of Environmental Health Sciences [NIEHS] National Toxicology Program [NTP] U.S. Food and Drug Administration [FDA] Tox21 Assay Overview: Nuclear steroid hormone receptors are involved in many biological processes including inflammatory responses, cell proliferation, and apoptosis. Environmental factors or compounds disrupting these nuclear receptor pathways and gene expression may promote susceptibility to immunotoxicants and autoimmune diseases. One important group of these expression factors are the retinoid-related orphan receptors. To assess compounds that may interfere with the retinoid-related orphan receptor gamma (ROR-gamma) transcription factor, a cell-based luciferase assay was used. The CHO cell-based assay utilizes a TET-inducible ROR expression factor and ROR response element-LUC reporter gene. Reporter gene activity was induced using Doxycycline Hyclate and measured after 16 hr incubation. Tet-on ROR gamma CHO cells were used to screen against the Tox21 10K compound library for cytotoxicity by measuring the viability of the cells based on the quantitation of the ATP.
Tox21 Assay Protocol Summary: Tet-on ROR gamma CHO cells were dispensed at 1,000 cells in 4 uL of culture medium per well into white wall/solid bottom 1536-well plates using a Multidrop Combi (Thermo Scientific, Waltham, MA) dispenser. Following incubation at 37 C and 5% CO2 for 4 hr, 23 nL of compounds dissolved in DMSO, positive controls or DMSO only were transferred by a Pintool station (Kalypsys, San Diego, CA) and after 2 hr incubation at 37 C, one ul of 1 uM (final concentration) of Doxycycline Hyclate was added to all the wells by using a Flying Reagent Dispenser (FRD) (Aurora Discovery, San Diego, CA). After 16 hr incubation at 37 C and 5% CO2, 5 uL of CellTiter-Glo reagent (Promega Corporation, Madison, WI) was added to each assay plate using FRD. After 30 min incubation at room temperature, luminescence was quantified on a ViewLux plate reader (Perkin Elmer, Waltham, MA).
% is scaled to controls: 0 for no effect and ±100 for the full control effect; potency is read from the fitted curve at half-maximal effect.

Row | Structure (SMILES) | activity, negative = cytotoxicity | Potency
1 | O=C(Cl)OCCOCCOC(=O)Cl | 0.192% | –
2 | Clc1ccc2ccccc2c1 | -18.4% | –
3 | COc1cc(CC(C)N)c(OC)cc1Br (stereo not given) | 0.799% | –
4 | CCOC(=O)c1cn2nc(OP(=S)(OCC)OCC)cc2nc1C | -17.8% | –
5 | Cc1cccc(C)c1NC1=NCCCS1 | -1.12% [at 42.5 µM] | –
6 | N#CC(C#N)=Cc1ccc(O)c(O)c1 | -13% [at 42.5 µM] | –
7 | CCC(=O)O[C@@H]1C=C2CCC3C(CCC4(C)C3CC[C@@H]4OC(=O)CC)C2CC1 (stereo not given in full) | 0.694% [at 42.5 µM] | –
8 | CC(C)CCCCCCCOC(=O)c1ccccc1C(=O)OCCCCCCCC(C)C | -6.11% | –
9 | CCOC(=O)c1cncn1C(C)c1ccccc1 (stereo not given) | 1.71% [at 42.5 µM] | –
10 | CCCCC(CC)COC(=O)c1c(Br)c(Br)c(Br)c(Br)c1C(=O)OCC(CC)CCCC (stereo not given) | 4.31% [at 42.5 µM] | –
11 | O=C(Cc1ccccc1)c1ccccc1 | 0.285% | –
12 | O=C1c2ccccc2C(=O)N1SC(Cl)(Cl)Cl | – | 30.2 µM (active) and 21.7 µM (active)
13 | O=[N+]([O-])c1cc(Cl)c(Cl)cc1Cl | -10.5% | –
14 | CN(C)C(=O)Nc1cccc(OC(=O)NC(C)(C)C)c1 | 6.31% | –
15 | C=CCN1C[C@H](C)N([C@H](c2ccc(C(=O)N(CC)CC)cc2)c2cccc(OC)c2)C[C@H]1C | 3.91% [at 42.5 µM] | –
16 | COc1ccc2c(c1OC)C(=O)O[C@H]2[C@@H]1c2cc3c(cc2CCN1C)OCO3 | 4.83% [at 42.5 µM] | –
17 | CC(Oc1cc(Cl)c(Cl)cc1Cl)C(=O)O (stereo not given) | 3.67% | –
18 | CC(C)c1ccc(NC(=O)N(C)C)cc1 | 4.67% | –
19 | CCOP(=S)(S)OCC | -10.3% | –
20 | C[N+](C)(C)CCOC(=O)C(O)(c1ccccc1)c1ccccc1 | 5.7% [at 42.5 µM] | –

Row | Structure (SMILES) | activity, negative = cytotoxicity | Potency
21 | CCC1(CCC(C)C)C(=O)NC(=O)NC1=O | 1.97% | –
22 | O=C(Cc1ccccc1)OCCc1ccccc1 | -10.7% | –
23 | O=[N+]([O-])O[C@H]1CO[C@H]2[C@@H]1OC[C@H]2O[N+](=O)[O-] | 1.63% [at 42.5 µM] | –
24 | CCOC(=O)C1OC1(C)c1ccccc1 (stereo not given) | – | inactive
25 | COc1cc(CC#N)cc(OC)c1OC | 1.07% [at 42.5 µM] | –
26 | CCCCCCCCCCCCN=C(N)N | -5.37% [at 3.27 µM] | –
27 | SCc1ccccc1 | 8.28% | –
28 | C=CCOC(=O)C(C)(C)OC(=O)c1cc(-n2c(=O)cc(C(F)(F)F)n(C)c2=O)ccc1Cl | 0.22% | –
29 | COC1CC(=C(c2cccs2)c2cccs2)C[N+](C)(C)C1 (stereo not given) | 1.46% [at 42.5 µM] | –
30 | CN1CC[C@]23c4c5ccc(O)c4O[C@H]2[C@@H](O)CC[C@H]3[C@H]1C5 | 1.4% | –
31 | NP(N)(=O)NC(=O)c1ccc(F)cc1 | 3.22% [at 42.5 µM] | –
32 | CC(=O)OC(c1ccccc1)C(Cl)(Cl)Cl (stereo not given) | -33.1% | –
33 | CCCC[N+](CCCC)(CCCC)CCCC | 1.82% | –
34 | Cc1nc2ccccc2c(=O)n1-c1ccccc1Cl | 1.18% | –
35 | NNCCO | 6.75% | –
36 | CCC1CCC(=O)O1 (stereo not given) | 10.2% | –
37 | CC(C)(C)NCC(O)c1ccccc1Cl (stereo not given) | 0.0122% [at 42.5 µM] | –
38 | CCCN(CCC)c1c([N+](=O)[O-])cc(C(C)C)cc1[N+](=O)[O-] | 1.69% | –
39 | CCCCNC(=O)OCC#CI | – | 54.2 µM (active) and 17.2 µM (active)
40 | CCCCCBr | 4.88% | –

— PubChem BioAssay (Tox21)
